Results on 40 compounds are retold here after PubChem BioAssay (NCATS).

Results filed as inconclusive are left out. A number with no mark means an inactive call. Active and inactive are the calls of the source. Calls come from the whole dose curve; as a rule, active = well fitted inhibition curve with a large enough effect; inconclusive = small, poorly fitted or top-dose-only effect; inactive = no such curve, though single readings can be large or run the other way.
Potency is the fitted concentration of half-maximal effect.

The assay in a line: qHTS assay for measurement of the activity of small molecule inhibitors on Zika virus induced Caspase-3 activity in human iPSC derived neural progenitor cells (hNPCs) (AID 1224857). Note: nearly all actives have a fitted effect of over 65% in size. Conditions: hNPCs ZIKV-induced caspase-3/7, Caspase-Glo luminescence, 6 h; series mostly up to 45.7 µM; activity change, negative = inhibition: at the top concentration. The text has this:
National Center for Advancing Translational Sciences [NCATS]
Johns Hopkins University School of Medicine
Increase in the Caspase-3 activity indicates an activation of apoptosis cell death pathway caused by Zika virus infection in certain types of neuronal cells including human neural progenitor cells (hNPCs), astrocytes, and astrocytoma cell line (SNB-19). This cell-based caspase-3 activity assay measures the increased caspase-3 activity in the human iPSC derived neural progenitor cells (hNPCs) after a 6-hour Zika virus infection with a luminescence readout. A decrease in the luminescence signal in this assay by small molecule treatment indicates an inhibitory effect of that small molecule on the Zika virus induced caspase-3 activity that may correlate with its effect on reduction of Zika virus caused cell death.
The medium for hNPCs consists of DMEM/F12, N2 supplement (ThermoFisher, Cat.# 17502048), NEAA (ThermoFisher, Cat. # 11140050), 2 ug/ml heparin, 2 uM cyclopamine, and B27 (ThermoFisher, Cat. # 17504044). A Caspase-Glo 3/7 assay kit (catalog number G8092; Promega, Madison, WI) was used to detect caspase-3 activity induced by Zika virus infection in human cells. The reagent mixture was reconstituted as described in the protocol from the manufacturer. Polystyrene tissue culture treated and PDL coated white plates were obtained from Greiner Bio-One (Monroe, NC). Cells were seeded in 384- or 1536-well assay plates and cultured at 37 C with 5% CO2 for 16 to 20 hours. The typical cell seeding density in the 1536-well plate assay is 350 cells/well in 3 ul medium for hNPCs in tissue culture treated plates. Compounds were added to cells and incubated for one hour before addition of ZIKV solution to cells (2 FFU/cell). After incubation at 37 C with 5% CO2 for 6 hours, the reagent mixture of Caspase-Glo 3/7 assay kit was added to each well, followed by incubation at room temperature for 30 minutes. The luminescence intensity of the assay plates was measured using a ViewLux plate reader (PerkinElmer). Data were normalized by using the cell-containing wells without ZIKV as a negative control (0% induction of caspase 3/7 activity) and wells containing ZIKV infected cells (Caspase-3 activity induced) as a positive control (100% induction of caspase 3 activity). The percentage inhibitions of the increased Caspase-3 activity by small molecule inhibitors were then calculated.
On to `Nc1ncnc2c1ncn2[C@@H]1O[C@H](COP(=O)(O)OP(=O)(O)OP(=O)(O)OP(=O)(O)OC[C@@H]2O[C@H](n3cnc4c(N)ncnc43)[C@@H](O)C2O)C(O)[C@H]1O` (stereo not given in full), for which the “activity change, negative = inhibition” value was -9.58%. Consider `CO[C@H]1C[C@@H]2CC[C@@H](C)[C@@](O)(O2)C(=O)C(=O)N2CCCC[C@@H]2C(=O)O[C@H]([C@H](C)C[C@@H]2CC[C@H](OP(C)(C)=O)[C@H](OC)C2)CC(=O)[C@H](C)C=C(C)[C@@H](O)[C@@H](OC)C(=O)[C@H](C)C[C@H](C)C=CC=CC=C1C`, for which the “activity change, negative = inhibition” value is 36.4%. As to `O=C1NC(=O)C(=Cc2ccc3c(c2)OC(F)(F)O3)S1`, the “activity change, negative = inhibition” value was -7.25%.

For the compound `Clc1cc(Cl)cc(CNc2ncncc2-c2ccc3c(c2)OCO3)c1`, the “activity change, negative = inhibition” value is 73.3%. Consider `O=C1C[C@@H](c2ccc(O)cc2)Oc2cc(O)cc(O)c21`, for which the Potency was 18.7 µM (active).

For the compound `CCN(CC)C(=O)c1ccc(O)c(OC)c1`, the Potency result was “inactive”. With `N#CC1(c2ccc(NC(=O)c3cccnc3NCc3ccncc3)cc2)CCCC1`, the Potency is 16.6 µM (active). Take `CC(C)(C(=O)NCC(F)(F)C(F)(F)F)C(=O)N[C@@H]1C(=O)Nc2ccccc2-c2ccccc21`: the “activity change, negative = inhibition” value is 1.24%. Consider `CN(C)CCC(c1ccccc1)c1ccccn1` (stereo not given), for which the Potency entry was “inactive”. For the compound `CC(=O)N[C@@H](CS)C(=O)O`, the Potency result is “inactive”. On to `NC(CO)(CO)CCc1ccc(Sc2cccc(OCc3ccccc3)c2)cc1Cl`, for which the “activity change, negative = inhibition” value is 0.958%. For `O=C(O)CCc1nc(-c2ccccc2)c(-c2ccccc2)o1`, the Potency entry was “inactive”. For `O=c1[nH]cnc2c1ncn2[C@H]1CC[C@@H](CO)O1`, the “activity change, negative = inhibition” value was 10.4%. As for `OC[C@@H](O)[C@H](O)[C@H](O)[C@@H](O)CO`, the Potency entry is “inactive”.

In the case of `O=C(O)CCC(C(=O)O)N1C(=O)c2ccccc2C1=O` (stereo not given), the “activity change, negative = inhibition” value is 0.192%. With `COc1ccc(-c2nc(N3CCOCC3)c3sc(CN(C)c4ncc(C(=O)NO)cn4)cc3n2)cn1`, the “activity change, negative = inhibition” value was 70.1%. Regarding `O=C(O)Cc1cccc2ccccc12`, the Potency result is “inactive”.

As to `CON=C(C(=O)N[C@@H]1C(=O)N2C(C(=O)OCOC(=O)C(C)(C)C)=C(C=Cc3scnc3C)CS[C@H]12)c1csc(N)n1`, the “activity change, negative = inhibition” value is -21.2%.

For `OC[C@H]1O[C@@H](Oc2cc(O)cc(C=Cc3ccc(O)cc3)c2)[C@H](O)[C@@H](O)[C@H]1O`, the “activity change, negative = inhibition” value was -12.2%. `N#Cc1ccc(NC(=O)Nc2ccccc2Br)c2n[nH]nc12`: the “activity change, negative = inhibition” value was -8%. Consider `O=C1C(Cl)=C(NCCN2CCOCC2)C(=O)c2ncccc21`, for which the Potency is 2.35 µM (active). With `CC=CC(=O)N(CC)c1ccccc1C`, the “activity change, negative = inhibition” value was -1.86%. Same read-out and setting: next, `Clc1ccc(-c2nc3sccn3c2C=NOCc2ccc(Cl)c(Cl)c2)cc1`: -8.13%. Same read-out and setting: under `CCOC(=O)O[C@]1(C(=O)OCCl)CC[C@@H]2[C@H]3CCC4=CC(=O)C=C[C@]4(C)[C@@H]3[C@@H](O)C[C@@]21C` stands 6.11%; under `Cc1c(O)cccc1C(=O)N[C@@H](CSc1ccccc1)[C@H](O)CN1C[C@H]2CCCC[C@@H]2C[C@@H]1C(=O)NC(C)(C)C`, 9.62%; under `O=C(NOCC(O)CO)c1cc(Br)c(F)c(F)c1Nc1ccc(I)cc1F` (stereo not given), -0.512%. In the case of `COc1ncc(-c2ccc3nccc(-c4ccnnc4)c3c2)cc1NS(=O)(=O)c1ccc(F)cc1F`, the “activity change, negative = inhibition” value is 156%. With `O=C1c2ccccc2-[n+]2ccc3c([nH]c4ccccc43)c21`, the Potency is 1.05 µM (active).

In the case of `Cc1c[nH]c(C=C2C(=O)Nc3ccccc32)c1CCC(=O)O`, the “activity change, negative = inhibition” value is -5.98%.

Take `CO[C@@H](C(=O)N1Cc2[nH]nc(NC(=O)c3ccc(N4CCN(C)CC4)cc3)c2C1)c1ccccc1`: the “activity change, negative = inhibition” value is 43.6%. Same read-out and setting: under `COCCOc1nc(-c2ccc(Cl)c(Cl)c2)n(-c2ccc(NC(=O)CCl)cc2)n1` stands 66.7%; under `O=c1cc(CN2CCOCC2)occ1OCCCCCSc1ccnc2cc(C(F)(F)F)ccc12`, 87.6%; under `O=C(O)c1ccccc1C(=O)Nc1ccc(-c2ccccc2)cc1`, -26.2%. Regarding `Nc1nc(Cl)nc2c1ncn2[C@@H]1O[C@H](COP(=O)(O)OP(=O)(O)OP(=O)(O)O)C(O)[C@H]1O` (stereo not given in full), the “activity change, negative = inhibition” value was 3.89%. For `CN(C[C@@H]1COCCO1)S(=O)(=O)Nc1ccc2ccc3ncc(-c4cnn(C)c4)cc3c(=O)c2c1`, the “activity change, negative = inhibition” value is 37.4%.

`CO[C@H]1C=CO[C@@]2(C)Oc3c(C)c(O)c4c(O)c(c5c(c4c3C2=O)NC2(CCN(CC(C)C)CC2)N=5)=NC(=O)C(C)=CC=C[C@H](C)[C@H](O)[C@@H](C)[C@@H](O)[C@@H](C)[C@H](OC(C)=O)[C@H]1C`: the “activity change, negative = inhibition” value was -0.864%.

`COCCCCC(=NOCCN)c1ccc(C(F)(F)F)cc1`: the “activity change, negative = inhibition” value is -25.6%. Take `NC(=O)[C@@H](CCC(F)(F)F)N(Cc1ccc(-c2ncon2)cc1F)S(=O)(=O)c1ccc(Cl)cc1`: the “activity change, negative = inhibition” value was -19.7%. On to `COc1cccc([C@@H](C)NCCCc2ccccc2Cl)c1`, for which the “activity change, negative = inhibition” value was 27.1%.

With `c1ccc2c(-c3cnn4cc(-c5ccc(N6CCNCC6)cc5)cnc34)ccnc2c1`, the “activity change, negative = inhibition” value is -31%.
